# Measurements taken from PubChem BioAssay AID2242 (National Center for Advancing Translational Sciences (NCATS), 2010).
# Among all 200,000 compounds or so, about 720 (0.36%) were called active. About 8% were inconclusive and are not listed. The list shows a part of the results. Values without a mark were called inactive. Calls follow the shape of the dose curve; as a rule, active = well fitted activation curve with a large enough effect; inconclusive = small, poorly fitted or top-dose-only effect, or effect the other way, or another doubt; inactive = flat fitted curve, though single readings scatter.
# Molecular target: Lysosomal alpha-glucosidase (Homo sapiens) (UniProt P10253)
# Experiment: qHTS Assay for Activators of Human alpha-Glucosidase as a Potential Chaperone Treatment of Pompe Disease; also: nearly all actives have a fitted effect of over 80% in size;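 as to activity change, positive = activation: 0% = no enzyme basal signal and 100% = uninhibited enzyme activity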
# Details: purified enzyme, 4-MU-alpha-glucoside fluorescence, 20 min; series mostly up to 76.9 µM; activity change, positive = activation: at the top concentration
# Method in brief: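 Compounds titrated up to 77 uM against 4 nM enzyme and 400 uM methylumbelliferyl substrate at room temperature, 20 min, pH 5.0. Basic stop, then 4-methylumbelliferone fluorescence (365/440 nm) normalized to no-enzyme and enzyme controls; Hill-equation AC50.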
# Potency is read from the fitted curve at half-maximal effect.
SMILES,Potency,"activity change, positive = activation [%]"
CCOC(=O)c1c(N)n(C2CC(C)(C)NC(C)(C)C2)c2nc3ccccc3nc12,31.6 µM (active),–
CCCCCOC(=O)c1c(N)n(CCOC)c2nc3ccccc3nc12,35.5 µM (active),–
CCN1C=C(C(=O)OC)C(c2cccc(OC)c2OC)C(C(=O)OC)=C1,35.5 µM (active),–
COc1ccc2cc3cc(C(=O)NCc4ccco4)oc3nc2c1,31.6 µM (active),–
COC(=O)C1=CNC=C(C(=O)OC)C1c1ccc(Cl)cc1,35.5 µM (active),–
Cc1cc(=O)oc2cc(OC(=O)c3cncc(Br)c3)ccc12,17.8 µM (active),–
CCOC(=O)c1cnc2c(-c3ccc(F)cc3)cnn2c1C(F)(F)F,31.6 µM (active),–
CCOC(=O)c1c(N)n(CCOC(=O)c2cccs2)c2nc3ccccc3nc12,31.6 µM (active),–
COC(=O)c1c(N)n(-c2ccc(NC(C)=O)cc2)c2nc3ccccc3nc12,28.2 µM (active),–
CCOC(=O)c1cc2c(=O)n3ccccc3nc2n(CCCOC)c1=NC(=O)C(C)(C)C,35.5 µM (active),–
C=CCn1c(N)c(C(=O)OCCC)c2nc3ccccc3nc21,35.5 µM (active),–
CCN(c1ccccc1)S(=O)(=O)c1cc(C(=O)Oc2ccc3c(C)cc(=O)oc3c2)ccc1C,28.2 µM (active),–
C=CCn1c(N)c(C(=O)OC(C)CC)c2nc3ccccc3nc21 (configuration not stated),31.6 µM (active),–
COC(=O)C1=CN(CCCN2CCCC2=O)C=C(C(=O)OC)C1c1ccccc1C(F)(F)F,28.2 µM (active),–
N#Cc1c(-c2ccco2)cc(-c2ccccn2)nc1N,28.2 µM (active),–
COCCCn1c(=N)c(C(=O)NCC2CCCO2)cc2c(=O)n3cccc(C)c3nc21 (configuration not stated),35.5 µM (active),–
COc1cc(OC)c(-c2nc3ccccc3s2)cc1OC,35.5 µM (active),–
COCCn1c(=O)[nH]c2cc(C(=O)NCc3cccnc3)ccc2c1=O,35.5 µM (active),–
Cc1cc(=O)n2cccc(O)c2n1,25.1 µM (active),–
CCN1CCCC1CNC(=O)c1ccc2c(=O)n(CCOC)c(=O)[nH]c2c1 (configuration not stated),31.6 µM (active),–
Cc1cc(=O)oc2cc(OC(=O)CCN3C(=O)c4ccccc4C3=O)ccc12,25.1 µM (active),–
C/C(=N\NC(=O)CC#N)c1cc2ccc(O)cc2oc1=O,35.5 µM (active),–
C=CCn1c(N)c(S(=O)(=O)c2cccs2)c2nc3ccccc3nc21,35.5 µM (active),–
Cc1c(CCC(=O)O)c(=O)n2c([nH]c3ccccc32)c1C#N,35.5 µM (active),–
O=C(O)c1cccc(NC(=O)C2C3C=CC(C3)C2C(=O)O)c1 (configuration not stated),31.6 µM (active),–

SMILES,Potency,"activity change, positive = activation [%]"
CCC(C)NC(=O)c1cc2cc3ccc(OC)cc3nc2s1 (configuration not stated),35.5 µM (active),–
CCC(=O)Nc1c(C#N)c2nc3ccccc3nc2n1-c1ccccc1C,39.8 µM (active),–
COC(=O)C1=CN(CC2CCCO2)C=C(C(=O)OC)C1c1ccccc1C(F)(F)F (configuration not stated),25.1 µM (active),–
CCc1cc(=O)n2c([nH]c3ccccc32)c1C#N,28.2 µM (active),–
Cc1c(OC(=O)CNC(=O)OC(C)(C)C)ccc2c3c(c(=O)oc12)CCC3,11.2 µM (active),–
Cc1cccc(C2=NN(c3ccc(Br)cc3)[C@@H](C(=O)N3CCOC3=O)[C@@H]2c2ccc(F)cc2)c1,31.6 µM (active),–
COc1ccc(F)cc1CN1CCN(c2cc(C)nc3c4c(C)cc(C)nc4nn23)CC1,35.5 µM (active),–
N#Cc1c(NC2CCCCC2)nc(-c2ccco2)c2c1CCCC2,35.5 µM (active),–
CC1=C(C(=O)Nc2ccccn2)C(c2cn(C)nc2C)C2=C(CCCC2=O)N1 (configuration not stated),28.2 µM (active),–
CCNc1cc2oc(=O)c(CN3CCOCC3)c(C)c2cc1C,31.6 µM (active),–
Nc1c(S(=O)(=O)c2cccs2)c2nc3ccccc3nc2n1CC1CCCO1 (configuration not stated),31.6 µM (active),–
Cn1c(C(=O)NCc2ccccn2)cc2c(=O)n3ccccc3nc21,28.2 µM (active),–
Fc1ccc(-n2c(-c3cccs3)nc3nc4ccccc4nc32)cc1,3.55 µM (active),–
CCCCCn1c(=NC(C)=O)c(C#N)cc2c(=O)n3ccccc3nc21,35.5 µM (active),–
CCN(CC)Cc1c(O)c(Cl)cc2c(C)c(C)c(=O)oc12,35.5 µM (active),–
CN(C)Cc1c(O)c(Cl)cc2c3c(c(=O)oc12)CCCC3,35.5 µM (active),–
CC(=O)/C=C(\C)Nc1ccc(-c2cnc(-c3ccccc3)o2)cc1,39.8 µM (active),–
COc1ccc2cc3cc(C(=O)NC(C)C)oc3nc2c1,28.2 µM (active),–
CCOc1ccc(CN2CCN(Cc3[nH]c4ccc(OC)cc4c3C)CC2CCO)cc1 (configuration not stated),–,4.1e-05
CCCCn1nc(C(=O)Oc2ccc3c(C)cc(=O)oc3c2)c2ccccc2c1=O,35.5 µM (active),–
CCCCC[n+]1cccc2c3ccccc3ccc21,35.5 µM (active),–
c1ccc2c(N3CCOCC3)nc(N3CCOCC3)nc2c1,28.2 µM (active),–
COc1cc(C(=O)Nc2sc3c(c2C(=O)NCc2ccco2)CCCC3)cc(OC)c1OC,28.2 µM (active),–
COC(=O)c1cc2c(s1)-c1ccccc1OC2,35.5 µM (active),–
COC(=O)c1cc2c(=O)n3ccccc3nc2n(C)c1=N,25.1 µM (active),–

SMILES,Potency,"activity change, positive = activation [%]"
CCCCN1C=C(C(=O)OC)C(c2ccccc2Cl)C(C(=O)OC)=C1,22.4 µM (active),–
CCOC(=O)CCc1c(C)c(C#N)c2[nH]c3ccccc3n2c1=O,31.6 µM (active),–
CCOC(=O)CC1C(=O)NCCN1C(=O)c1cc2c(=O)n3cccc(C)c3nc2s1 (configuration not stated),31.6 µM (active),–
O=c1oc2c(CN3CCOCC3)c(O)c(Cl)cc2c2c1CCC2,35.5 µM (active),–
Cc1ccc(-n2c(=O)c(C#N)cc3c(=O)n4cccc(C)c4nc32)cc1,10 µM (active),–
O=C(O)c1cc(-c2ccc(Cl)s2)nc2ccccc12,35.5 µM (active),–
CCC(C)NC(=O)CCC(=O)Nc1ccc2nc(N3CCOCC3)cc(C)c2c1 (configuration not stated),35.5 µM (active),–
CC(=O)Nc1ccc(C2=NN(c3ccccc3)C(c3cccs3)C2)cc1 (configuration not stated),28.2 µM (active),–
Cc1ccc(C)n1-c1nccc(-c2ccco2)n1,22.4 µM (active),–
COCCn1c(N)c(C#N)c2nc3ccccc3nc21,35.5 µM (active),–
N#Cc1c(C(F)(F)F)cc(-c2ccccc2)[nH]c1=O,35.5 µM (active),–
c1coc(CNc2nc(N3CCCCC3)nc3ccccc23)c1,39.8 µM (active),–
CCOC(=O)C1=C(C)NC2=C(C(=O)CC(C)(C)C2)C1c1cccc(C)n1 (configuration not stated),35.5 µM (active),–
Nc1c(C(=O)NCC2CCCO2)c2nc3ccccc3nc2n1-c1ccccc1 (configuration not stated),35.5 µM (active),–
COc1cc(C(=O)Nc2cc(-c3cn4cccnc4n3)ccc2C)cc(OC)c1OC,35.5 µM (active),–
COC(=O)c1ccc2c(=O)n(CCCCCC(=O)NCc3ccccn3)c(=O)[nH]c2c1,31.6 µM (active),–
COCCN(CCOC)Cc1c(O)ccc2c3c(c(=O)oc12)CCC3,35.5 µM (active),–
COc1cccc(C2C(C#N)=C(C)NC3=C2C(=O)CC(C)(C)C3)c1 (configuration not stated),39.8 µM (active),–
Cc1cc(-n2c(=O)c(C#N)cc3c(=O)n4cccc(C)c4nc32)no1,35.5 µM (active),–
COCCn1c(N)c(C(=O)OCc2ccccc2)c2nc3ccccc3nc21,31.6 µM (active),–
COc1ccc(-c2cn3cccnc3n2)cc1F,28.2 µM (active),–
CCc1c(C)c2cc(Cl)c(O)c(CN(C)C)c2oc1=O,31.6 µM (active),–
Cn1c(C(=O)NCC2CCCO2)cc2c(=O)n3ccccc3nc21 (configuration not stated),31.6 µM (active),–
CCN(CC)CCNC(=O)c1ccc2c(=O)n(CCc3ccccc3)c(=O)[nH]c2c1,35.5 µM (active),–
CCOC(=O)c1cc2c(=O)n3ccccc3nc2n(Cc2ccco2)c1=NC(=O)c1ccccc1OC,31.6 µM (active),–

SMILES,Potency,"activity change, positive = activation [%]"
COCCNc1cc(C)nc2c3c(C)cc(C)nc3nn12,35.5 µM (active),–
CC12CCC(=O)N1c1c(sc3nc(N4CCOCC4)c4c(c13)CCCC4)C(=O)N2 (configuration not stated),35.5 µM (active),–
CCC(=O)Nc1c(S(=O)(=O)c2ccccc2)c2nc3ccccc3nc2n1Cc1ccccc1,39.8 µM (active),–
CCOC(=O)c1sc2c(c1C)C(c1cccs1)C1=C(CCCC1=O)N2 (configuration not stated),25.1 µM (active),–
Cc1cc(=O)oc2cc(OC(=O)c3nn(C(C)C)c(=O)c4ccccc34)ccc12,35.5 µM (active),–
COc1ccc(/C=C/c2nnc(NC(=O)COc3cccc(C)c3)s2)cc1,31.6 µM (active),–
COc1cc2c(cc1/C=C/C(=O)O)OC(C)C2 (configuration not stated),39.8 µM (active),–
Cc1ccc2sc(-c3ccc(NC(=O)/C=C\C(=O)O)cc3)nc2c1,39.8 µM (active),–
Cc1ccc(-c2cc(C(=O)O)c3sc(N4CCCCC4)nc3n2)cc1,28.2 µM (active),–
COP(=O)(OC)c1nc(-c2cccc3ccccc23)oc1NCc1ccccc1,35.5 µM (active),–
CCc1nnc(NC(=O)CSc2nc(C)c3c(c2C#N)CCCC3)s1,35.5 µM (active),–
CC1=C(C#N)C(c2cccnc2)C2=C(CC(C)(C)CC2=O)N1 (configuration not stated),28.2 µM (active),–
COc1cccc(C(=O)Nc2cc(-c3cn4cccnc4n3)ccc2C)c1,35.5 µM (active),–
Cc1ccc(C2OC34CCCCCC3C(C#N)(C(=N)O4)C2(C#N)C#N)cc1 (configuration not stated),31.6 µM (active),–
Cc1cc(=O)n2ccccc2c1C#N,35.5 µM (active),–
CCOC(=O)c1cc2c(=O)n3ccccc3nc2n(CCCOC)c1=NC(C)=O,35.5 µM (active),–
Nc1c(C(=O)OCC2CCCO2)c2nc3ccccc3nc2n1C1CCCC1 (configuration not stated),39.8 µM (active),–
CN(C)c1c2ccccc2nc2c(F)c(F)c(F)c(F)c12,39.8 µM (active),–
Cc1cc(=O)oc2c(CN(CC(C)C)CC(C)C)c(O)ccc12,31.6 µM (active),–
COCC(C)OC(=O)c1c(N)n(CC(C)C)c2nc3ccccc3nc12 (configuration not stated),35.5 µM (active),–
CCOP(=O)(OCC)c1nc(/C=C/c2ccccc2)oc1NCc1ccccc1,35.5 µM (active),–
CCOC(=O)CC1C(=O)NCCN1C(=O)c1cc2c(=O)n3ccccc3nc2s1 (configuration not stated),35.5 µM (active),–
